Each structure is given as a SMILES string. Records with an inconclusive call do not appear. A call without a number means that no potency is given here. Calls of active or inactive are those of the source. Calls come from the whole dose curve; as a rule, active = well fitted antagonist curve with a large enough effect in the main read-out, with a control signal flat; inconclusive = small, poorly fitted or top-dose-only effect; inactive = no such curve, though single readings can be large or run the other way.

The target in this assay is Neuropeptide S receptor (Homo sapiens) (UniProt Q6W5P4). Description: Confirmation Concentration-Response Assay for Antagonists of the Neuropeptide S Receptor: Calcium Signal Transduction. The settings on record: CHO-NPSR cells, NPS-induced calcium flux, FDSS; series mostly up to 19.3 µM. An excerpt: NIH Chemical Genomics Center [NCGC] NIH Molecular Libraries Probe Production centers Network [MLPCN] MLPCN Grant: X01-DA026210-01 Assay Submitter (PI): Heilig, Markus Alexander NCGC Assay Overview: Neuropeptide S receptor (NPSR), previously known as GPR154, is a recently de-orphanized G protein coupled receptor. Its endogenous ligand is the 20 amino acids peptide Neuropeptide S (NPS). […] NPS and its receptor are found in various tissues. Specifically they are highly expressed in brain areas that have been implicated in modulation of arousal, stress and anxiety. Central administration of NPS in mice produces an unusual profile of activity by inducing wakefulness and arousal, while at the same time suppressing anxiety. Therefore, NPSR may represent a novel drug target for the treatment of sleep and anxiety disorders. To identify NPSR antagonists, we developed a cell-based assay with transfected NPS receptor. NPS can stimulate the production of cAMP as well as release intracellular calcium in Chinese hamster ovary cells stably expressing NPS receptor. This change in intracellular calcium can be detected using a calcium indicator dye on a calcium imaging plate reader system (FDSS).
Chain of Neuropeptide S receptor (Homo sapiens) (Q6W5P4 whole entry, looked up): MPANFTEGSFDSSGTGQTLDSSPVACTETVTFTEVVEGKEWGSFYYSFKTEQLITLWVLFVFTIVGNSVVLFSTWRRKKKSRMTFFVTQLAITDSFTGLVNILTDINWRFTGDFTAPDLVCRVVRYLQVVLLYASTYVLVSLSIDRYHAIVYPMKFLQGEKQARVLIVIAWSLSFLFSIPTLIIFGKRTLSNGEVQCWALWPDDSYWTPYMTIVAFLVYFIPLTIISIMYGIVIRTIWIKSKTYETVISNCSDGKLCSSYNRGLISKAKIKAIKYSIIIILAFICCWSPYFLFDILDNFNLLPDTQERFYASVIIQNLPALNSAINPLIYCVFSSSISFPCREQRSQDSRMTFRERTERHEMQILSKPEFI
NCGC Assay Protocol Summary: A Chinese hamster ovary (CHO) cell line stably expressing the NPS receptor (CHO-NPSR) was obtained from Dr. Heilig lab at NIAAA and maintained in F-12 Kaighn's media (Invitrogen, Carlsbad, CA, 21127) supplemented with 10 % FBS, 100 units/ml penicillin, 100 ug/ml streptomycin and 250 ug/ml geneticin at 37C, 5% CO2 in a humidified atmosphere. Before the assay, aliquots of cells were frozen and stored at -135C. The assay was performed on a FDSS-7000 kinetic plate reader in 1536-well format. For both agonist (1-220s) and antagonist (221-400s) phases, the maximums of kinetic fluorescence responses were converted separately into text files using the instrument's software data export utility. Data for agonist response were normalized to the controls for basal activity (DMSO only) and 100% activation (NPS). […] AC50 values were determined from concentration-response data modeled with the standard Hill equation. NPS 1536-well FDSS assay protocol: (1) Frozen CHO-NPSR cells were thaw, washed once with fresh media and resuspended in F-12 Kaighn's media supplemented with 10 % FBS, 100 units/ml penicillin and 100 ug/ml streptomycin. Cells were plated at 3 ul/well (1200 cells) to black, clear-bottom, tissue-culture treated 1536-well plates, and then cultured at 37C, 5 % CO2 for 16 to 30 hours. (2) Add 3 ul of calcium dye (from High Performance PBX Calcium Assay Kit, BD Biosciences). The calcium dye was prepared according to the manufactory's instruction. (3) Incubation at 37C, 5 % CO2 for 60 to 120 min. (4) Load plates to FDSS-7000. The following steps were performed on FDSS-7000. (5) Record fluorescent background (Ex 480 nm, Em 520-560 nm) for 10 s. (6) Add 23 nl/well of compound in DMSO solution. The final titration for each compound was between 0.6 nM and 46 uM. Record agonist response for 210 s. (7) Add 2 ul of stimulation reagent (1X HBSS buffer, 0.1% BSA, 60 nM NPS). Record antagonist response for 140 s. Keywords: MLSMR, MLPCN, NIH Roadmap, qHTS, NCGC, NPS, Neuropeptide S Antagonists
(Calcium flux is commonly read through the fluorescence of an indicator in the cells.)
Consider `COc1ccc(-c2cc(N)n(S(=O)(=O)c3c(F)c(F)c(F)c(F)c3F)n2)cc1OC`, for which the Potency is 7.08 µM (active). Under `CCN(CC)S(=O)(=O)c1ccc2c(c1)nc(SC(C)C(N)=O)n2-c1ccc(OC)cc1` (stereo not given) stands “inactive”.

With `S=C(Nc1ccccc1)Nc1nccs1`, the Potency entry is “inactive”. Under `O=C(O)CCCCCNc1nc(=S)[nH]c2ccccc12` stands “inactive”.

On to `CCOC(=O)c1cnc(-n2nc(C)cc2C)nc1NC1CCCC1`, for which the Potency was 2.82 µM (active). In the case of `COC(=O)c1ccc(C(=O)OC)c(NC(=O)CSc2cccc[n+]2[O-])c1`, the Potency result is “inactive”. Under `CC1(C)Cc2c(c(N3CCOCC3)nc3sc4c(NCC5CCCO5)nnnc4c23)CS1` (stereo not given) stands “inactive”; under `O=C1CC(NCc2ccncc2)C(=O)N1c1ccccc1` (stereo not given), “inactive”; under `Cc1cc2nc3ccc(=[N+](C)C)cc-3sc2cc1N`, “inactive”. Under `Cc1ccc2nc3ccc(N4CCCCCCC4)nn3c(=O)c2c1` stands “inactive”; under `CCOC(=O)c1cnc(-n2nc(C)cc2C)nc1Nc1ccc(C)cc1`, “inactive”. Under `Cc1ccc(-n2ncc3c(NCc4ccc5c(c4)OCO5)ncnc32)c(C)c1` stands “inactive”; under `C=CCOc1c(Cl)cc(CNc2ccc(N(C)C)cc2)cc1OC`, “inactive”; under `O=c1cc(CNCCCO)c2ccccc2[nH]1`, “inactive”.

On to `CCn1cc(C(=O)NCC2CCCO2)c(=O)c2cc(S(=O)(=O)N3CCCCCC3)ccc21` (stereo not given), for which the Potency result is “inactive”.

For `COCCCn1c(SCc2cc(=O)[nH]c3ccccc23)nnc1-c1ccco1`, the Potency entry is “inactive”. In the case of `O=C(N1CCOCC1)C1(c2ccc(Cl)cc2)CCCC1` it was “inactive”.

For `O=C(O)c1cccc(Nc2ncnc3ccccc23)c1`, the Potency result was “inactive”. As for `CN(C)C(=S)N=Nc1[nH]c2ccccc2c1O`, the Potency entry was “inactive”. In the case of `CCC(Sc1ccc2nnc(-c3cccnc3)n2n1)C(=O)O` (stereo not given) it was “inactive”; in that of `COCCCn1cnc2c(c1=O)c1nc3ccccc3nc1n2CCc1ccccc1`, “inactive”; in that of `CN(C)C(=O)Oc1cccc([N+](C)(C)C)c1`, “inactive”. In the case of `O=[N+]([O-])c1cc2c(cc1/C=N/n1c(-c3ccccc3)n[nH]c1=S)OCO2` it was “inactive”. As for `CC(=O)c1sc(-c2ccccc2)cc1NS(=O)(=O)c1ccccc1`, the Potency entry was “inactive”. In the case of `CC1CCCc2sc3nc(N4CCN(CCO)CC4)n4ncnc4c3c21` (stereo not given) it was “inactive”; in that of `CCOc1ccc(N2C(=O)CC(NCCc3ccncc3)C2=O)cc1` (stereo not given), “inactive”; in that of `COc1ccc(C(=O)N(Cc2ccco2)Cc2cccs2)c(O)c1`, “inactive”. In the case of `COc1ccc(C2c3c(ncn(CCN4CCOCC4)c3=N)Oc3ccc4ccccc4c32)cc1OC` (stereo not given) it was 1.58 µM (active); in that of `O=C(COC(=O)c1ccccc1C(=O)c1ccc(Cl)c([N+](=O)[O-])c1)NC1CCCCCC1`, 4.47 µM (active).

On to `CCCCOc1ccc(OCCCN2CCOCC2)cc1`, for which the Potency result was “inactive”.

On to `CC(=O)n1nc2nc(C)cc(C)c2c1N`, for which the Potency entry was “inactive”. Turning to `O=C(CSc1n[nH]c(-c2cccnc2)n1)Nc1ccnc2ccccc12`, the Potency entry is “inactive”. Under `Cc1cccc(-c2nnc(SCc3cc(=O)[nH]c4ccccc34)n2C)c1` stands “inactive”; under `CN(CC(=O)NCc1ccc(F)cc1)S(=O)(=O)c1cccc2nsnc12`, “inactive”; under `COc1ccc(OC)c(C2C(C(=O)Nc3nc4ccccc4s3)=C(C)NC3=C2C(=O)CCC3)c1` (stereo not given), 2.82 µM (active).

Turning to `COc1ccc(N(CC(=O)Nc2cccc(SC)c2)S(C)(=O)=O)cc1Cl`, the Potency result is “inactive”.

Take `CC1CCCCN1S(=O)(=O)c1ccc(C(=O)Nc2sccc2C(N)=O)cc1` (stereo not given): the Potency was 12.6 µM (active). In the case of `CCC(c1nnnn1C1CCCC1)N1CCN(c2ccccc2)CC1` (stereo not given) it was “inactive”. In the case of `N#Cc1cnn(-c2ncnc3sc4c(c23)CCCC4)c1N` it was “inactive”; in that of `O=C(/C=C/c1ccco1)NC(=S)Nc1nc(-c2ccc3ccccc3c2)cs1`, “inactive”.

The values above are taken from PubChem BioAssay AID1489 (National Center for Advancing Translational Sciences (NCATS), 2009).
